According to PubChem BioAssay AID485364 (National Center for Advancing Translational Sciences (NCATS), 2010):
Out of some 360,000 compounds screened, about 11,000 (3.1%) were called active. Another 4% or so got no clear call; they are omitted. This is one part of a sample in which actives are shown more often than they occur. Calls follow the shape of the dose curve; as a rule, active = well fitted inhibition curve with a large enough effect; inconclusive = small, poorly fitted or top-dose-only effect; inactive = no such curve, though single readings can be large or run the other way.

Target: Schistosoma mansoni thioredoxin glutathione reductase (TGR) (UniProt Q962Y6)
Assay: qHTS Assay for the Inhibitors of Schistosoma Mansoni Peroxiredoxins; also: nearly all actives have a fitted effect of over 60% in size
Details: purified TGR, DTNB reduction, TNB absorbance 405 nm; series mostly up to 114 µM; activity change, negative = inhibition: at the top concentration
In short: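 TGR 20 nM + NADPH 100 uM (dispensed conc.), cpd preinc 15 min RT; start with NADPH (500 uM addition) then DTNB (15 mM addition). Kinetic TNB absorbance, 405 nm filter. Four-parameter Hill fit across titration.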
% is scaled to controls: 0 for no effect and ±100 for the full control effect; potency is read from the fitted curve at half-maximal effect.

Compound	activity change, negative = inhibition	Potency
COc1ccc(NC(=O)c2cc3cc(C)ccc3n2C)cc1	0.281% (inactive)	–
COc1ccc(-c2nc3ccccc3o2)cc1NC(=O)c1cc([N+](=O)[O-])ccc1N1CCOCC1	3.13% (inactive)	–
NS(=O)(=O)c1ccc(-c2ccc(/C=C3\SC(=O)NC3=O)o2)cc1	-18.6% (inactive)	–
COc1ccc(CN2CCCC(N3CCc4ccccc4C3)C2)c(O)c1 (stereo unspecified)	-23% (inactive)	–
CCC(c1nnnn1Cc1ccco1)N(CCc1ccccc1)Cc1cc2cccc(C)c2[nH]c1=O (stereo unspecified)	–	22.4 µM (active)
COc1ccc(N2C(=O)CC(SC(C)C)C2=O)cc1 (stereo unspecified)	-11.8% (inactive)	–
COc1ccc(C2NC(=O)N(C)C3=C2C(=O)N(c2ccc(C(=O)O)cc2)C3)cc1 (stereo unspecified)	9.85% (inactive)	–
CC1=C(C(N)=O)C(c2ccc3c(c2)OCO3)n2nc(-c3cccc(C)c3)nc2N1 (stereo unspecified)	–	0.251 µM (active)
CCOC(=O)c1sc(NC(=O)/C=C/c2ccc(C(C)C)cc2)c(C(=O)OCC)c1C	0.526% (inactive)	–
COc1ccc(C(=O)Nc2nonc2-c2ccc(OC)c(OC)c2)cc1Cl	-0.679% (inactive)	–
O=C(CNC(=O)Cc1ccccc1)N=Nc1c(O)[nH]c2ccc(Br)cc12	-22.3% (inactive)	–
O=[N+]([O-])c1cnc2ccc3ccccc3c2c1	3.12% (inactive)	–
CCCn1c2ccccc2c2cnn(CC(=O)NCC3CCN(Cc4ccc(C)cc4)CC3)c(=O)c21	-1.8% (inactive)	–
COC(=O)c1c(NC(=O)c2ccc(Cl)c(Cl)c2)sc2c1CCCC2	-1.51% (inactive)	–
Cc1ccc(CC2CC(=O)N(c3ccc4c(c3)OCCO4)C2=O)cc1 (stereo unspecified)	0% (inactive)	–
CCc1cnc2c(c1SCC(=O)N1CCC(C)CC1)c(=O)n(C)c(=O)n2C	-0.0016% (inactive)	–
COc1ccc(S(=O)(=O)NCCCCOc2ccc(Cl)cc2)cc1	-4.78% (inactive)	–
COc1ccc(NC(=O)CSc2nc(SC)ns2)c(OC)c1	26.6% (inactive)	–
CCC(=O)N1CCc2cc(Br)cc(S(=O)(=O)NCc3ccc(Cl)cc3)c21	1.1% (inactive)	–
C/C(=N/OC(=O)c1c(-c2c(F)cccc2Cl)noc1C)c1cnccn1	-3.61% (inactive)	–
CC(=O)Nc1ccc(S(=O)(=O)N2CCn3cccc3C2C)cc1 (stereo unspecified)	–	44.7 µM (active)
Cc1ccc(N2C(=O)CC(Nc3cccc4ccccc34)C2=O)cc1 (stereo unspecified)	–	22.4 µM (active)
O=C(CCl)Nc1cccc(CP(=O)(c2ccccc2)c2ccccc2)c1	–	11.2 µM (active)
COc1ccc(C2C=C(c3ccc(Br)cc3)Nc3nc(NS(C)(=O)=O)nn32)cc1 (stereo unspecified)	–	22.4 µM (active)

Compound	activity change, negative = inhibition	Potency
O=C(NCc1cccs1)c1ccc(CS(=O)Cc2ccccc2Cl)o1 (stereo unspecified)	2.3% (inactive)	–
O=C(c1cccc(S(=O)(=O)Nc2ccccc2Cl)c1)N1CCN(C(=O)c2ccco2)CC1	–	31.6 µM (active)
C=CCOc1cccc(C2C(C(=O)c3ccc(C)o3)=C(O)C(=O)N2c2nnc(C)s2)c1 (stereo unspecified)	–	28.2 µM (active)
CC(C)(C)c1ccc(C(=O)N2CCC(c3nc(-c4ccc(S(=O)(=O)N5CCCC5)cc4)no3)CC2)cc1	0.494% (inactive)	–
COc1cccc(N2CC(NC(=O)/C=C\c3ccccc3)CC2=O)c1 (stereo unspecified)	3.58% (inactive)	–
N=C1C(c2nc3ccccc3[nH]2)=C(O)CN1NC(=O)c1c[nH]c2ccccc12	-7.22% (inactive)	–
COCCNC(=O)c1ccc2c(c1)N=C(C)c1cc(C)ccc1S2	6.6% (inactive)	–
O=S(=O)(NCC(c1ccco1)N1CCOCC1)c1cc(F)ccc1F (stereo unspecified)	-10% (inactive)	–
Cc1ccc(CN2CCN(Cc3ccc4ncccc4c3)CC2CCO)cc1 (stereo unspecified)	1.94% [at 57.1 µM] (inactive)	–
COc1cc(Nc2nc(-c3ccc(OC)c(OC)c3)nc3ccccc23)cc(OC)c1	0.492% (inactive)	–
CC(/C=N/NC(=O)c1cc(-c2ccc3ccccc3c2)n[nH]1)=C\c1ccco1	-18.4% (inactive)	–
CCCCCCn1nnc2sc(-c3ccccc3)cc2c1=O	0.709% (inactive)	–
Oc1ccc(N=Cc2c(O)ccc3ccccc23)cc1	–	28.2 µM (active)
CCOc1ccc(CNC(=O)c2ccc(CS(=O)c3ccccc3)o2)cc1 (stereo unspecified)	0.329% (inactive)	–
COc1ccc(CNC(=O)COC(=O)/C=C/c2ccc(S(=O)(=O)N3CCOCC3)cc2)cc1	4.4% (inactive)	–
Cc1nc2c(-c3ccc(F)cc3)c(C)nn2c(C)c1CCC(=O)NCc1ccco1	-2.64% (inactive)	–
COc1ccc2c(Cl)c(C(=O)NCc3ccco3)sc2c1	-22.5% (inactive)	–
CCOCCCNC(=S)Nc1ccc2nc(N3CCN(CC)CC3)cc(C)c2c1	–	50.1 µM (active)
Cc1ccc2onc(CC(=O)N3CCN(c4ccc(Cl)cc4)CC3)c2c1	-6.48% (inactive)	–
CCC(C)NC(=O)C1c2ccccc2C(=O)N1Cc1ccccc1 (stereo unspecified)	-5.66% (inactive)	–
CCC1CCCCN1C(=S)Nc1ccc(C(C)=O)cc1 (stereo unspecified)	-6.57% (inactive)	–
Cc1ccc(/C=C/C(=O)O)cc1S(=O)(=O)N1CCC(Cc2ccccc2)CC1	–	25.1 µM (active)
CN1C(=O)c2ccccc2Sc2ccc(NC(=O)Cc3ccc(Cl)cc3)cc21	2.52% (inactive)	–
CCOc1ccc(NCCC(=O)c2ccc3c(c2)OCO3)cc1	–	1.41 µM (active)

Compound	activity change, negative = inhibition	Potency
COc1cccc(N2CC(NS(=O)(=O)c3ccc(Cl)cc3)CC2=O)c1 (stereo unspecified)	-6.5% (inactive)	–
CC(C)c1ccc(NC(=O)C2CCN(c3nc(-c4ccc(C(C)C)cc4)no3)CC2)cc1	45% (inactive)	–
O=C(Nc1cccc([N+](=O)[O-])c1)c1ccc2c(c1)OCO2	2.85% (inactive)	–
Cc1nnc(NC(=O)CCCOc2ccccc2)s1	0.399% (inactive)	–
COc1ccc(Cl)cc1S(=O)(=O)N1CCN(CC(=O)C(C)(C)C)CC1	-27.4% (inactive)	–
CNC(=O)CN1C(=O)c2cccnc2Sc2ccccc21	-4.14% (inactive)	–
COc1ccccc1NC(=O)c1cc(S(=O)(=O)NCCc2ccccc2)ccc1F	1.29% (inactive)	–
Cc1cc(C)cc(NC(=S)NCCCN2CCOCC2)c1	-16.2% (inactive)	–
CCc1ccc2oc(-c3ccc(NC(=O)c4cc5ccccc5o4)cc3)nc2c1	5.27% (inactive)	–
CCOc1ccccc1NC(=O)CN1CCN(S(=O)(=O)c2ccc(Br)cc2)CC1	-1.12% (inactive)	–
Cc1ccc(C)c(Cn2c(CCCNC(=O)C3CCCCC3)nc3ccccc32)c1	19% (inactive)	–
N#CC1=C(N)C(C#N)(C#N)[C@H](c2ccsc2)[C@H]2COCC=C12	–	12.6 µM (active)
Cc1cc2c(cc1C)C(c1cccc(OC(C)C)c1)CC(=O)N2 (stereo unspecified)	8.08% (inactive)	–
COc1ccc(N2CCN(c3cc(C)nc4nncn34)CC2)cc1	0.741% (inactive)	–
CC(C)Oc1ccc(CNC(=O)C2CCN(c3nc4ccccc4n(C)c3=O)CC2)cc1	1.86% (inactive)	–
CSc1nc(=O)c2c(n1C)NC(=O)CC2c1ccccc1OC(C)C (stereo unspecified)	3.1% (inactive)	–
CCc1nc2c(cnn2-c2ccc(C)cc2)c(=O)n1-c1ccc(C)cc1	9.53% (inactive)	–
Cc1c(C(=O)O)cccc1-n1c(C)cc(/C=C2\C(=O)NC(=O)N(c3ccc4c(c3)OCO4)C2=O)c1C	–	14.1 µM (active)
O=C(CC(c1cccs1)N1Cc2ccccc2C1=O)Nc1ccc(F)cc1F (stereo unspecified)	-8.15% (inactive)	–
CCOc1ccc(N(CC)S(=O)(=O)N2CCCC(C(=O)Nc3ccc(C(C)=O)cc3)C2)cc1 (stereo unspecified)	8.08% (inactive)	–
CCCn1c2ccccc2c2cnn(CC(=O)N(CC)c3cc(C)ccc3C)c(=O)c21	3.15% (inactive)	–
CNc1ccc(-c2nc(-c3ccco3)no2)cc1[N+](=O)[O-]	11.9% (inactive)	–
COC(=O)c1ccccc1NC(=S)NC(=O)c1ccccc1F	–	22.4 µM (active)
C=Cc1ccc(Cn2c(C(=O)OC)cc3sc(C)cc32)cc1	5.62% (inactive)	–

Compound	activity change, negative = inhibition	Potency
CC(=O)N1CCN(C(=O)c2cc(-c3ccc(C)o3)nc3ccccc23)CC1	-8.9% (inactive)	–
CCOC(=O)C1(CCc2ccccc2)CCN(Cc2ccco2)CC1	-14.5% (inactive)	–
Cc1ccccc1C(=O)Nc1nnc(S(=O)(=O)N(C)c2ccc(Cl)cc2)s1	-8.91% (inactive)	–
COc1ccc(OCCCn2cccc2/C=C2/C(=N)N3OC(C)=CC3=NC2=O)cc1	6.24% (inactive)	–
COc1cc(NC(=O)CN2CCN(S(=O)(=O)c3ccc(Br)cc3)CC2)cc(OC)c1	-2.68% (inactive)	–
NC(=O)C1=C[C@H](c2csc3ccccc23)C[C@H](OCc2ccc(CO)cc2)O1	-2.62% (inactive)	–
Cc1nn(C(=O)c2ccoc2C)c(N)c1-c1ccccc1	0.165% (inactive)	–
Cc1ccc(OCC(=O)Nc2ccc(Cl)c(-c3nc4ccccc4[nH]3)c2)cc1C	1.61% (inactive)	–
COc1ccc(OC)c(NC(=O)CSc2nc3ccccc3nc2N2CCCCC2)c1	8.33% (inactive)	–
COc1ccc(Cl)cc1NC(=O)CCn1c(=O)c2cccn2c2ccccc21	-1.03% (inactive)	–
COC(=O)c1ccc(NC(=O)C(C)N2C(=O)c3ccccc3C2=O)cc1 (stereo unspecified)	5.73% (inactive)	–
COc1ccc(NC(=O)CCNS(=O)(=O)c2ccc3c(c2)CCCC(=O)N3)cc1Cl	0.434% (inactive)	–
Cc1cc(C)cc(OCC(=O)Nc2c(C(=O)c3ccccc3)oc3ccccc23)c1	-3.12% (inactive)	–
COc1ccc(NC(=O)CN(C)C(=O)c2cc(-c3ccc(C)o3)nc3ccccc23)cc1	–	28.2 µM (active)
Cc1ccc(Cn2c(=O)n(Cc3nc(-c4ccccc4)no3)c(=O)c3cc4c(cc32)OCO4)cc1	-1.74% (inactive)	–
C#Cc1ccc([C@@H]2C=C(C(=O)O)O[C@H](OCCCCO)C2)cc1	–	39.8 µM (active)
Cc1ccc(-n2nc(CO)c(C(=O)NCCc3ccccc3)n2)cc1	0.121% (inactive)	–
CCOC(=O)c1ccc(N2C(=O)CC(Sc3nc(O)c(CC)c(=O)[nH]3)C2=O)cc1 (stereo unspecified)	0% (inactive)	–
O=C(NC(=S)Nc1cccc(-c2ccc(CO)o2)c1)c1cccs1	–	20 µM (active)
COc1ccccc1CN1CCNC(=O)C1CC(=O)N(C)CC1CCOCC1 (stereo unspecified)	–	50.1 µM (active)
COc1ccc(NC(=S)NC2CCS(=O)(=O)C2)cc1 (stereo unspecified)	-28.9% (inactive)	–
CCCCn1c(SCC(=O)N2CCCC2=O)nc2cc(S(N)(=O)=O)ccc21	-10.3% (inactive)	–
CCOc1ccc(CNCCSc2nnnn2C)cc1	5.3% (inactive)	–
O=C(OCC(=O)c1c[nH]c2ccccc12)c1cccc(O)c1	1.01% (inactive)	–
